# SKN-1 block: blocks SKN-1 activity in C. elegans. C. elegans VP596 Pgst-4::GFP/RFP ratio, acrylamide-induced, 24 h. inhibition, % at 21.8 µM. hit rate 0.49% among 360,000. AID 624304;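 active = interference check ratio from 0.5 to 1.5 plus GFP to RFP signal ratio inhibition reaching or exceeding a fixed threshold, cut at about 30% in these data, passing the limit was not always enough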
# MEKK2 mut-MEK5: signal of MEK5 binding to mutant human MEKK2 PB1 domain. bead flow cytometry, Alexa488-MEK5 binding to MEKK2 mutant. percent response, % at 10 µM. hit rate 0.35% among 290,000; in the data active = percent response above about 24%, passing the limit was not always enough
# NRP1-CendR mod: alters CendR peptide binding to human NRP-1; FAM-RPARPAR peptide binding to NRP-1, fluorescence polarization; inhibition, % at 25 µM; hit rate 0.85% among 360,000;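 active = inhibition or corrected inhibition above about 18%, plus a signal ratio from 0.5 to 1.5, limit read from the data, passing the limit was not always enough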
# MEKK3 PB1 HTS: MEKK3-MEK5 PB1 interaction, increase or decrease; binding response (% of control), % at 10 µM; bead-based flow cytometry, Alexa488-MEK5 binding to MEKK3; actives lie on both sides; 0 = blocked by unlabeled MEK5, 100 = vehicle; hit rate 1.4% among 290,000; AID 1529;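 active = binding response more than 3 SD above or below the average of its plate-row segment, actives on both sides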;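 also: Alexa488 bead fluorescence after subtracting the streptavidin-only scavenger bead signal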
# MEKK2 WT-MEK5: raises or lowers MEK5 binding to wildtype human MEKK2 PB1 domain; AID 1531; binding response (% of control), % at 10 µM; Q9Y2U5; bead flow cytometry, Alexa488-MEK5 binding to MEKK2 WT; actives lie on both sides; hit rate 1.1% among 290,000; in the data active = binding response below about 67% or above about 130%
# Hits are given with their value; - = inactive; . = no result shown; [ ] = dose if it differs, or a comment. The list is not random: actives were taken first. Their share in the collection is about 3.2%.
SMILES,SKN-1 block,MEKK2 mut-MEK5,NRP1-CendR mod,MEKK3 PB1 HTS,MEKK2 WT-MEK5
COC(=O)c1cccc(NC(=O)CN2CCc3ccccc3C2)c1,-,-,-,-,-
CC1(c2nnnn2Cc2ccccc2)CCC(=O)N1Cc1cccc(C(F)(F)F)c1 (stereo not drawn),-,.,-,.,.
Cc1ccc2nc(N(CCCN(C)C)C(=O)c3ccc(S(=O)(=O)N4CCc5ccccc5C4)cc3)sc2c1,-,55,-,-,223
O=C(O)c1ccc(S(=O)(=O)/N=C2\C=C(Nc3ccccc3F)C(=O)c3ccccc32)cc1,-,-,19,-,-
CN(C)CCCN(C(=O)c1ccc(S(=O)(=O)N2CCc3ccccc32)cc1)c1nc2ccc(Cl)cc2s1,-,33,-,-,181
COc1ccc(/C(C#N)=C/c2cccnc2)cc1,-,-,19,-,-
NC1=C(Br)C(=O)c2ccccc2C1=O,-,-,-,-,-
COc1ccc(-c2noc(CCC(=O)NCc3cc(Br)ccc3OC)n2)cc1,-,-,-,-,-
O=[N+]([O-])c1ccc(COc2ccc(CN3CCCC3)cc2)cc1,60.0,.,-,.,.
CCOc1ccc(CSCCNC(=S)Nc2ccccc2)cc1,-,-,-,128,-
O=C(Cn1c(-c2ccccc2Cl)nc2ccccc21)Nc1cccc(Cl)c1,-,-,21.2,-,-
NC(=O)NC(=O)C(c1ccccc1)N1CCN(S(=O)(=O)Cc2ccccc2)CC1 (stereo not drawn),-,.,-,.,.
Cc1ccc(CNS(=O)(=O)c2ccc(CN3C(=O)c4cccnc4C3=O)s2)o1,-,-,-,-,-
C=CCNC(=S)NC(=O)c1ccc(C)c(Br)c1,-,-,-,-,-
COc1ccccc1N1CC(C(=O)OC(C)C(=O)Nc2ccc(F)cc2)CC1=O (stereo not drawn),-,.,-,.,.
COc1ccc(C(C(=O)NC2CCCC2)N(C(=O)c2snc(C(N)=O)c2N)c2ccccc2OC)cc1OC (stereo not drawn),-,-,32,-,-
CCOCCn1c(CN2CCN(C)CC2)nc2c1c(=O)n(C)c(=O)n2C,-,-,-,46.0[inhibitor],42.0[inhibitor]
O=C(O)CC12CC3CC(C1)CC(n1ncc(NCC4CCCO4)c(Cl)c1=O)(C3)C2 (stereo not drawn),-,-,25,-,-
COC(=O)[C@@]12C[C@@H](CC(=O)NCCCCc3ccccc3)C(=O)N(Cc3cccc4ccccc34)C1=CCC(C)(C)C2,-,.,-,.,.
CCN1CCN(CCNC(=O)c2ccc3c(c2)N(Cc2ccc(F)cc2)C(=O)/C(=C/c2ccccc2)S3)CC1,-,117.0,-,-,278.0
CCCN1Cc2cc(OC)ccc2-c2ccccc2S1(=O)=O,-,.,-,.,.
Cc1cc(C)cc(NS(=O)(=O)c2cccs2)c1,-,-,-,-,-
O=C(CNS(=O)(=O)c1ccc2ccccc2c1)OCC(=O)c1ccc(Br)s1,-,-,-,-,-
O=C(NNC(=O)c1ccccc1Br)c1cccs1,-,-,25,-,-
O=C(Nc1cccc(S(=O)(=O)N2CCCC2)c1)c1ccc2c(c1)OCO2,-,-,-,-,-
SMILES,SKN-1 block,MEKK2 mut-MEK5,NRP1-CendR mod,MEKK3 PB1 HTS,MEKK2 WT-MEK5
CC1(OC(=O)CCc2ccccc2)C(=O)C=C2C=C(C3CC3)OC=C2C1=O (stereo not drawn),.,-,.,-,-
O=C(c1ccc(F)cc1)N1CCN(c2ccccn2)CC1,-,-,-,-,-
CCn1c(SC(C)C(=O)NC2CCCc3ccccc32)nnc1-c1cccs1 (stereo not drawn),-,-,34,-,-
Cc1ccc(N=C2NC(=O)/C(=C/c3cccnc3)S2)c(C)c1,-,-,-,-,-
CC1=C(C(=O)N2CCCCCC2)CC(CC(=O)NCCCN(C)C)C(=O)N1Cc1ccc(F)cc1 (stereo not drawn),-,.,-,.,.
O=c1[nH][nH]c2c1[C@H](c1ccccc1)O[C@H](C1CCCCC1)C2,-,.,-,.,.
C#CCOCCOCCOCCNc1nc(N2CCN(C(=O)C(Cc3cc4ccccc4[nH]3)n3cc(C(N)Cc4ccc(O)cc4)nn3)CC2)nc(N2CCN(C(=O)C(Cc3cc4ccccc4[nH]3)n3cc(C(N)Cc4ccc(O)cc4)nn3)CC2)n1 (stereo not drawn),.,179.0,.,-,298.0
COc1ccccc1N(CC(=O)NC1CCCC1)C(=O)CCCC(=O)Nc1ccccn1,-,-,-,-,-
CS(=O)(=O)Nc1ccc(C2=NN(S(=O)(=O)c3ccc(F)cc3)C(c3ccco3)C2)cc1 (stereo not drawn),-,-,-,-,3.0
COc1cccc(/C=C2/Sc3ccc(C(=O)NCCCN4CCCC4)cc3NC2=O)c1,-,-,-,-,167.0
O=C(OCc1ccccc1F)c1cnc(Cl)c(Cl)c1,-,-,-,0.0[inhibitor],-10[inhibitor]
